Measurements: the supplement of paper PMC10849652
Targets with a hit are over-represented here; the source holds about 8,800 in all. About 0.5% of all pairs of compound and target were hits. Values without a mark were called inactive.

Experiments:
Assay in all cases: log2 fold change, soluble protein after heating vs DMSO (PISA); higher = thermal stabilisation; K562 lysate, 10 uM; active = over 0.2 and 3.5 SD of the protein, either way, in both replicates (recomputed)
[1] = compound: C1=CC=C(C=C1)[C@H](COC2=CC3=C(C=C2)NC(=O)N3)NC(=O)C4=CC=CN(C4=O)CC5=CC(=C(C=C5)F)F
Outline: (§1)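 Dounce homogenisation of K562 pellets in PBS pH 7.4 with 1 mM MgCl2 produced a crude extract, used at 1 mg/mL protein. Exposure to 10 μM compound lasted 30 min, and aliquots were then heated for 3 min across 48°C-58°C, pooled and brought to 0.5% NP-40 at 4°C. The supernatant after 21,000xg for 90 min was quantified by TMTpro 16plex LC-MS/MS with channel sums equalised. Duplicate values are given as log-two fold change in thermal stability relative to solvent controls.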

[2] = compound: CC1=C(SC2=C1C(=N[C@H](C3=NN=C(N32)C)CC(=O)N)C4=CC=C(C=C4)Cl)C
Outline: as §1

[3] = compound: CC1=C2C(=CC=C1)N=C(N(C2=O)C3=CC=CC=C3C)CN4C=NC5=C(N=CN=C54)N
Outline: as §1

[4] = compound: Cc1sc2c(c1C)C(c1ccc(Cl)cc1)=N[C@@H](CC(=O)OC(C)(C)C)c1nnc(C)n1-2
Outline: as §1

[5] = compound: c1ccc([C@@H]2C[C@H]2NC2CCNCC2)cc1
Outline: as §1

Sequence of UniProt Q12851 (Q12851 whole entry, looked up): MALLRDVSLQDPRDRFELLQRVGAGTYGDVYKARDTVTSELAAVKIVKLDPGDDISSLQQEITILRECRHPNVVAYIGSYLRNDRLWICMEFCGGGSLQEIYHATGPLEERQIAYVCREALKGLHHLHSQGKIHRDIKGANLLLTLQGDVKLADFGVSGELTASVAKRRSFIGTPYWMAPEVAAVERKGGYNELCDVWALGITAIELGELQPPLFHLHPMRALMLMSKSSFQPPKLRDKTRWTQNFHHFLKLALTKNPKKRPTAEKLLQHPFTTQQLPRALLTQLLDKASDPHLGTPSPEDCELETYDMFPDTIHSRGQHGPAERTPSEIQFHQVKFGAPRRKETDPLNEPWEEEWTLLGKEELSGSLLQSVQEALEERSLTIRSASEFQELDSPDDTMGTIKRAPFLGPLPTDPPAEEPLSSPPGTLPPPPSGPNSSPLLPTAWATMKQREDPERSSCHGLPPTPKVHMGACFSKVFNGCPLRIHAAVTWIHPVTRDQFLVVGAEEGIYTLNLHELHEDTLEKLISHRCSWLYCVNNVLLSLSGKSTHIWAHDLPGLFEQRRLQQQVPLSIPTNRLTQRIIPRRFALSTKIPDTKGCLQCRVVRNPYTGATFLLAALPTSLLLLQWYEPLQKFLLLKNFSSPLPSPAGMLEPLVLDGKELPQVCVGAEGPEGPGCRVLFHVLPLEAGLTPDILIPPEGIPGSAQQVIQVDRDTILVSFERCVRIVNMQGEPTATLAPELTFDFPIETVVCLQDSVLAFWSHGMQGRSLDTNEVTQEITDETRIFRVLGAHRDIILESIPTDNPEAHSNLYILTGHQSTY
Sequence of UniProt P48059 (P48059 whole entry, looked up): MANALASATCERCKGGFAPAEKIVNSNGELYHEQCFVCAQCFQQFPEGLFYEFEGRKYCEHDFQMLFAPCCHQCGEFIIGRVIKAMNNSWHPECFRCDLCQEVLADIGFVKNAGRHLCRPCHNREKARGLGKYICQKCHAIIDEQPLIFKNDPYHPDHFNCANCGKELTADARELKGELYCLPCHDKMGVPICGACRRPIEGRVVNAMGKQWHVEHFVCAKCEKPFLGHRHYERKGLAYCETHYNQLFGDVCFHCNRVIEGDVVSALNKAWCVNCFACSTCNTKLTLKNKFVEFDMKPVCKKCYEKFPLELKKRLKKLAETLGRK
Sequence of UniProt Q9P2J5 (Q9P2J5 whole entry, looked up): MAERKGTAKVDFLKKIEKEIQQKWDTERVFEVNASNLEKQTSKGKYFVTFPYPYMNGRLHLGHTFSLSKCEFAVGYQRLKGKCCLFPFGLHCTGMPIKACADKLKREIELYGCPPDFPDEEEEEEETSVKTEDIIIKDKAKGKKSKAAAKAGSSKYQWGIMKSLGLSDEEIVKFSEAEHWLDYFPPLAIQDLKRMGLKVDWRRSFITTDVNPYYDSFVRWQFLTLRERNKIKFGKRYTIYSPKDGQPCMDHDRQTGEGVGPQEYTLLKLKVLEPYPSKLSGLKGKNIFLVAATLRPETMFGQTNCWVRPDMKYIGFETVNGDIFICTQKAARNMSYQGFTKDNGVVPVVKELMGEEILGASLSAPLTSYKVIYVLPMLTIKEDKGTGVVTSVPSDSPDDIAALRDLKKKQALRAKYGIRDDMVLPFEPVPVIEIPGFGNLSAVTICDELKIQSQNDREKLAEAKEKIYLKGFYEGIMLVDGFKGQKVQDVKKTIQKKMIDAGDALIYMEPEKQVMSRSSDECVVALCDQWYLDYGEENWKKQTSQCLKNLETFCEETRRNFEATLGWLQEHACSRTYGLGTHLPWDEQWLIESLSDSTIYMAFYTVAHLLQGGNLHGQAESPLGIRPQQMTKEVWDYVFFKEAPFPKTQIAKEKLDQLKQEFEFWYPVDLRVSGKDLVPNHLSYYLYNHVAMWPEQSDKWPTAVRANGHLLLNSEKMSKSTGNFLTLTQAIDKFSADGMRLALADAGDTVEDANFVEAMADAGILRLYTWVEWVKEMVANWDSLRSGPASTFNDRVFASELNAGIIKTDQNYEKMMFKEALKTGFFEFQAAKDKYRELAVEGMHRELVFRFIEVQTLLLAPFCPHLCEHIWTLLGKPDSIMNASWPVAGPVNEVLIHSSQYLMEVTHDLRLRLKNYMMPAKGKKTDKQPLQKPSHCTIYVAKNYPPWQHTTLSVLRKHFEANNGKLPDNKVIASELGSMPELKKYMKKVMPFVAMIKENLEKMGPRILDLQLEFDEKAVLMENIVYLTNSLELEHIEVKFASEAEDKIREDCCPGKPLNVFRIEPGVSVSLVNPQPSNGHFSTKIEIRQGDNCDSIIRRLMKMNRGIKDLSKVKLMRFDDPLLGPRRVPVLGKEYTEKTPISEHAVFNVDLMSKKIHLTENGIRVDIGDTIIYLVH
Sequence of UniProt Q8N4N3 (Q8N4N3 whole entry, looked up): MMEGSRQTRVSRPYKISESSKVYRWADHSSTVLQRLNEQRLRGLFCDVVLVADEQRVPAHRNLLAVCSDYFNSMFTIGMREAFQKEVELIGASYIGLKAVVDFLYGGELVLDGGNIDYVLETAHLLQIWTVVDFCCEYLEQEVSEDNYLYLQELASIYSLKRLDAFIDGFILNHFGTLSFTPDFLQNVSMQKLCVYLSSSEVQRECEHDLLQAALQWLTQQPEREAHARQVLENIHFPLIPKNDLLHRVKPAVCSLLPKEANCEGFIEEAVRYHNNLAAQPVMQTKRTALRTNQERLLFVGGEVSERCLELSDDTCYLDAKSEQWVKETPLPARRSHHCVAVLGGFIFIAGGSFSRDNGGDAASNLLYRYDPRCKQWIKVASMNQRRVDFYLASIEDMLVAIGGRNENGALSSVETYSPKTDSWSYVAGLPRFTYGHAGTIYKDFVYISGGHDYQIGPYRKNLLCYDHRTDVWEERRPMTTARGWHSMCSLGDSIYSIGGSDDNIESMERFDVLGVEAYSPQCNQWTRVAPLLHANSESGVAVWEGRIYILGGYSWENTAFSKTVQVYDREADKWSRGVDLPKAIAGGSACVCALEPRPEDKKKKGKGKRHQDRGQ
Sequence of UniProt P28482 (P28482 whole entry, looked up): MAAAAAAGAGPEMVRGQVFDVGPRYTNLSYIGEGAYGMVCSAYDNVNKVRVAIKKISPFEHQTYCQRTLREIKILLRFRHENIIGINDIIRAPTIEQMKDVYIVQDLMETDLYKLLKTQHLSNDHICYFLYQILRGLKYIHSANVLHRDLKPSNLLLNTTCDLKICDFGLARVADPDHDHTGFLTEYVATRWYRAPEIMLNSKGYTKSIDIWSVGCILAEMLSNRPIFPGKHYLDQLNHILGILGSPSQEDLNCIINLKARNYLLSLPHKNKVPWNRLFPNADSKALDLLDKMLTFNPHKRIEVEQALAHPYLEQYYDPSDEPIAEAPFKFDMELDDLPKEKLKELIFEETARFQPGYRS
Sequence of UniProt Q16659 (Q16659 whole entry, looked up): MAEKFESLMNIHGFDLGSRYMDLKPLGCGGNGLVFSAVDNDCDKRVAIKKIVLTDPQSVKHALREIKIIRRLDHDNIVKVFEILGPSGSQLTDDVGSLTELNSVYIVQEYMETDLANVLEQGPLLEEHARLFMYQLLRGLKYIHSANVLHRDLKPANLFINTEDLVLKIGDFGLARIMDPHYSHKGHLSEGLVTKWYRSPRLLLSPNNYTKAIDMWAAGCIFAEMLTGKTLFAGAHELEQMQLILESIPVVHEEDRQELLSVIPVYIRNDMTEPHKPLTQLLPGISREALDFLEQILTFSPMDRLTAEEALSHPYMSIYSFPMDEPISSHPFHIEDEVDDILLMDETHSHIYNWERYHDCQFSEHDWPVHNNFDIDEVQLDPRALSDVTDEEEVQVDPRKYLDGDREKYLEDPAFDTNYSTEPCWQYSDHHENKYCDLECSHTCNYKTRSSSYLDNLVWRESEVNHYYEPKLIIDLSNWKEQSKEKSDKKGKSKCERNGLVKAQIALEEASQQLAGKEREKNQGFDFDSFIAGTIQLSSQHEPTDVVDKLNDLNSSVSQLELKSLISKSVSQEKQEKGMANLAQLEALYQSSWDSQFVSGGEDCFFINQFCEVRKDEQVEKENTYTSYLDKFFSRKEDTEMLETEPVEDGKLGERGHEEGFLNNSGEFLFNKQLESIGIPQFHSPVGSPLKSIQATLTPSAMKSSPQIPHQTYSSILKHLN
Sequence of UniProt P40692 (P40692 whole entry, looked up): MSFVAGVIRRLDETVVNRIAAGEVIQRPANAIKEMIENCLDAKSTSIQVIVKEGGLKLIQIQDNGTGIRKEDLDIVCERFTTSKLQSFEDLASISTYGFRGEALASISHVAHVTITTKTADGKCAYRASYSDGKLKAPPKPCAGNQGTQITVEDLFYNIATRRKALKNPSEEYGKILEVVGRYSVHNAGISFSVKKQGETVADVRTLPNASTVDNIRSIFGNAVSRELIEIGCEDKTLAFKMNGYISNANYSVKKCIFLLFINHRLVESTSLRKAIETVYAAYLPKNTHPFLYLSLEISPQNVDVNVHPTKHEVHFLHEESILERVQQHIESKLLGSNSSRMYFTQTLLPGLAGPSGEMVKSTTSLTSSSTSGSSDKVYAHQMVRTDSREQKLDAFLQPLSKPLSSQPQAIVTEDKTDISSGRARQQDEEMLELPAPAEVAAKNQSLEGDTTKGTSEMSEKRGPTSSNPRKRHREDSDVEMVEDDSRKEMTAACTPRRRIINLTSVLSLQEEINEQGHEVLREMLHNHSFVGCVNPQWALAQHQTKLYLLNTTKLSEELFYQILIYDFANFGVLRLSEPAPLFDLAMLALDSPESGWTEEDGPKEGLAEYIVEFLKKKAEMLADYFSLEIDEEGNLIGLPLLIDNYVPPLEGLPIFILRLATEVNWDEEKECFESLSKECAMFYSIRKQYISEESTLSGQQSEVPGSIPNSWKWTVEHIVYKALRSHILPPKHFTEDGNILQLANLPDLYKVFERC
Sequence of UniProt Q9BTT4 (Q9BTT4 whole entry, looked up): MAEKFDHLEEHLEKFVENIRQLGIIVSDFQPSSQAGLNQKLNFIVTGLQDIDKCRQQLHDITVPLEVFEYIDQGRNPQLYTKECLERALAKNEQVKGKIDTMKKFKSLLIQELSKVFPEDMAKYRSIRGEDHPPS

Target	log2 fold change [1]	log2 fold change [2]	log2 fold change [3]	log2 fold change [4]	log2 fold change [5]
MORC2 (UniProt Q9Y6X9)	-0.068	0.043	0.049	-0.014	0.018
MINDY1 isoform 3 (UniProt Q8N5J2)	0.017	0.061	-0.003	0.028	–
MLST8 (UniProt Q9BVC4)	-0.038	0.037	-0.051	0.001	0.011
MON2 isoform 5 (UniProt Q7Z3U7)	-0.014	0.006	0.005	0.009	-0.013
MAP4 (UniProt P27816)	0.027	0.012	-0.012	-0.027	-0.043
MLH1 (UniProt P40692)	-0.038	-0.006	0.006	-0.012	0.019
MCU (UniProt Q8NE86)	0.021	0.028	-0.031	-0.023	0.015
KIF4B (UniProt Q2VIQ3)	0.035	0.009	-0.02	0.029	0.013
MRPL12 (UniProt P52815)	-0.084	0.015	-0.022	0.027	0.047
MBOAT2 (UniProt Q6ZWT7)	-0.011	0	0.121	-0.022	-0.017
METTL2A (UniProt Q96IZ6)	0.003	-0.004	0.046	0	0.106
MRPL28 (UniProt Q13084)	-0.002	-0.062	-0.026	0.066	0.356
MGAT5 (UniProt Q09328)	0.088	-0.027	-0.171	0.017	0.083
MPP1 (UniProt Q00013)	-0.01	0.006	0.024	0.016	0.044
MORC3 (UniProt Q14149)	0.013	0	0.003	0.013	0.012
MANEA (UniProt Q5SRI9)	0.146	-0.009	0.044	0.029	-0.161
LARS (UniProt Q9P2J5)	-0.02	-0.007	0.015	0.04	0.077
MAPK1 (UniProt P28482)	0.045	-0.006	-0.016	0.039	0.012
LIMK2 isoform 3 (UniProt P53671)	-0.022	-0.123	0.038	0.005	-0.132
MAP4K2 (UniProt Q12851)	-0.088	0.053	0.022	-0.13	-0.087
LAGE3 (UniProt Q14657)	0.067	-0.058	-0.087	-0.044	0.018
MAST2 (UniProt Q6P0Q8)	-0.257	0.027	0.073	-0.074	-0.028
MAP4 (UniProt E7EVA0)	-0.024	-0.002	0.037	-0.018	-0.041
MED13L (UniProt Q71F56)	-0.034	0.029	0.028	-0.095	0.014
MORF4L1 isoform 2 (UniProt Q9UBU8)	0.012	-0.03	-0.029	-0.041	-0.035
KLHL36 (UniProt Q8N4N3)	-0.072	-0.086	-0.018	-0.011	0.074
KSR1 (UniProt Q8IVT5)	-0.081	-0.024	0.035	0.035	0.242 (active)

Target	log2 fold change [1]	log2 fold change [2]	log2 fold change [3]	log2 fold change [4]	log2 fold change [5]
MAPK12 (UniProt P53778)	0.029	0.068	-0.015	-0.002	0.307
MAP2K4 isoform 2 (UniProt P45985)	-0.018	0.005	-0.065	-0.013	0.188
LAP3 (UniProt P28838)	-0.043	0.021	-0.139	-0.056	-0.285
MAD2L1BP isoform 3 (UniProt Q15013)	0.003	0.005	-0.013	-0.01	-0.006
LPCAT1 (UniProt Q8NF37)	-0.071	0.056	0.066	0	-0.115
MED16 (UniProt Q9Y2X0)	0.019	0.022	0.029	0.001	0.087
KIF2C (UniProt Q99661)	-0.022	-0.023	-0.009	0.052	0.032
MGST1 (UniProt P10620)	-0.08	0.005	0	-0.056	0.022
LRRC40 (UniProt Q9H9A6)	0.001	0.003	0.003	0.012	0.034
LIMS1 isoform 3 (UniProt P48059)	-0.006	0.006	-0.026	0.037	-0.057
MRPL46 (UniProt Q9H2W6)	0.022	-0.012	0.021	0.026	0.199
LRCH3 (UniProt Q96II8)	-0.038	-0.044	0.025	-0.014	-0.028
MAPKAPK2 (UniProt P49137)	0.043	0.008	-0.053	0.004	-0.051
MED10 (UniProt Q9BTT4)	0.038	-0.033	-0.04	0.015	-0.009
LIMK1 (UniProt P53667)	0.007	-0.015	-0.07	-0.024	0.007
MAP1S (UniProt Q66K74)	0.029	0.011	0.021	0.019	0.018
KIF2A isoform 4 (UniProt O00139)	0.006	-0.012	0.015	0.012	0.04
MAP7D3 (UniProt Q8IWC1)	0.056	0.057	-0.091	0.015	-0.05
METTL7A (UniProt Q9H8H3)	0.069	-0.059	-0.078	-0.008	-0.074
LETM1 (UniProt O95202)	0.006	-0.017	0.002	0.042	-0.053
MOSPD2 (UniProt Q8NHP6)	-0.024	0.029	0.047	-0.078	-0.013
MACO1 (UniProt Q8N5G2)	-0.039	-0.044	0.125	-0.04	0.092
MAP2K1 (UniProt Q02750)	-0.012	0.016	-0.047	-0.048	0.081
MECR (UniProt Q9BV79)	-0.001	0.013	0.047	-0.048	0.005
LDAH isoform 2 (UniProt Q9H6V9)	-0.119	0.018	0.001	0.075	-0.002
MAPK6 (UniProt Q16659)	0.062	-0.015	-0.016	-0.001	-0.037
